This excerpt belongs to a sample that is enriched for hits.
CHX counter – counter-screen for Shiga toxin inhibitors: cycloheximide protein synthesis inhibition; cell reporter, cycloheximide protein synthesis inhibition counterscreen; max response, %; actives 12% (n = 300,000); AID 2314; in the data active = max response mostly above about 13%, no sharp cut-off; inactive = mostly below about 14%; also: read at 38.3 µM for the half of the compounds with a filed dose
AmpC detergent – AmpC beta-lactamase inhibition with detergent present; AmpC hydrolysis of nitrocefin, absorbance 480 nm, 0.01% Triton; AID 485294; Potency, µM (titrated, usually from 114 µM), most hits filed as inhibitors; P00811; actives 0.041% (n = 370,000); also: nearly all actives have a fitted effect of over 25% in size
Target sequence (P00811 whole entry, looked up): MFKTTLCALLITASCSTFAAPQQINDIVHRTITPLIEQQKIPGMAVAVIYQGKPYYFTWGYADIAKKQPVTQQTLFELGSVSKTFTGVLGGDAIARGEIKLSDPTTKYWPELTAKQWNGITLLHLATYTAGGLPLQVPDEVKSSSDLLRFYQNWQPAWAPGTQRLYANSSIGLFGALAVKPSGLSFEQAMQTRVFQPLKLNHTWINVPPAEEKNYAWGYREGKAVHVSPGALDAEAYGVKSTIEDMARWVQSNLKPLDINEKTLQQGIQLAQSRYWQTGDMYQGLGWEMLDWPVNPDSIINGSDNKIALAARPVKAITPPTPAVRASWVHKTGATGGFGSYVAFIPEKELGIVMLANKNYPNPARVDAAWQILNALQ
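AmpC (5.3 nM in the dispensed reagent) in 20 mM phosphate pH 7.0 with 0.01% (detergent screen) or 0.0001% Triton X-100 was preincubated with compounds for 15 min at room temperature. Nitrocefin was then added from an 800 uM solution, and hydrolysis was followed at 480 nm.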
AmpC no deterg – blocks E. coli AmpC beta-lactamase in detergent-free assay. P00811. AmpC nitrocefin hydrolysis, absorbance 480 nm, 0.0001% Triton. Potency, µM (top dose mostly 57.1 µM), most hits filed as inhibitors. actives 0.52% (n = 330,000). AID 485341; also: nearly all actives have a fitted effect of over 20% in size
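20 mM phosphate pH 7.0 + 0.01% (detergent screen) or 0.0001% Triton X-100; 5.3 nM AmpC reagent; cpd preinc 15 min RT; nitrocefin (800 uM stock) to start; A480 q20 s × 4 min; Activity was normalised to no-enzyme and no-compound control wells.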
Shiga inhibitor – Shiga toxin inhibition. Vero cells, Shiga toxin protein synthesis inhibition reporter. inhibition, % at 38.7 µM. actives 9.2% (n = 290,000); in the data active = inhibition mostly above about 28%, no sharp cut-off; inactive = mostly below about 43%
NS1 function inh – inhibitors of influenza NS1 protein function. AID 2326. Potency, µM (top dose mostly 46.1 µM). actives 0.4% (n = 270,000); calls by dose curve; also: actives are rising curves; nearly all actives have a fitted effect of over 50% in size
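OD600 was taken as the measure of yeast growth restored by compound in an NS1-expressing S. cerevisiae strain. Cells had been washed out of glucose medium and diluted 1:100 into galactose -URA medium, pH 6.0.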
Numbers stand for hits. Unless noted, calls follow the shape of the dose curve; as a rule, active = well fitted curve in the direction sought with a large enough effect; inconclusive = small, poorly fitted or top-dose-only effect, or another doubt; inactive = no such curve, though single readings can be large; an effect the other way counts as inactive or inconclusive.

What do the screens show for `Oc1ccc2ccccc2c1/C=N/c1nc2c(s1)CCCC2`?
CHX counter: 14; AmpC detergent: inactive; AmpC no deterg: inactive; Shiga inhibitor: inactive; NS1 function inh: inactive

Results for COc1ccc(NC(=O)CC2C(=O)N(c3ccc(C)cc3)C(=O)N2C2CCCC2)cc1 (stereo not drawn) ?
AmpC detergent: inactive

What do the screens show for `Cc1cc(O)c(-c2cc(C(=O)Nc3sc4c(c3C(=O)NCc3ccco3)CCC4)[nH]n2)cc1C`?
CHX counter: inactive; AmpC detergent: inconclusive; AmpC no deterg: inactive; Shiga inhibitor: inactive; NS1 function inh: inconclusive

How did CCC1=Nc2cc(C(=O)NC3CCC(C)CC3)ccc2Sc2ccc(C)cc21 (stereo not drawn) do in these assays?
AmpC detergent: inactive

How did O=S(=O)(c1ccc2[nH]c3c(c2c1)CCCCC3)N1CCN(c2cccc(Cl)c2)CC1 do in these assays?
AmpC detergent: inactive

Results for COCCNC(=O)C(=O)N/N=C/c1ccccc1C(F)(F)F ?
CHX counter: inactive; AmpC detergent: inactive; AmpC no deterg: inactive; Shiga inhibitor: inactive; NS1 function inh: inactive

Results for CCOc1ccc(-n2nnnc2-c2nc3ccccc3s2)cc1 ?
CHX counter: 60.1; AmpC detergent: inactive; AmpC no deterg: inactive; Shiga inhibitor: 137.9; NS1 function inh: inactive

What do the screens show for `COc1cc(/C=C(/C#N)c2ccccc2F)ccc1OCc1ccccc1`?
CHX counter: 34.1; AmpC detergent: inactive; AmpC no deterg: inactive; Shiga inhibitor: 52.7; NS1 function inh: inactive

What do the screens show for `CCCCC(=O)Nc1cccc(-c2nnc(-c3ccccc3)o2)c1`?
CHX counter: 35; AmpC detergent: inactive; AmpC no deterg: inactive; Shiga inhibitor: 43; NS1 function inh: inactive

Results for Oc1[nH]c2ccc(Br)cc2c1N=Nc1ccc(F)cc1 ?
CHX counter: inactive; AmpC detergent: inactive; AmpC no deterg: inactive; Shiga inhibitor: inactive; NS1 function inh: inactive

What do the screens show for `C/C(=N\Nc1cccc2cccnc12)c1ccc[nH]1`?
CHX counter: 40.2; AmpC detergent: inconclusive; AmpC no deterg: inactive; Shiga inhibitor: 74.7

What do the screens show for `CN(C)C(=O)c1ccc(NC(=O)c2cncc(Br)c2)cc1`?
CHX counter: inactive; AmpC detergent: inconclusive; AmpC no deterg: inactive; Shiga inhibitor: active; NS1 function inh: inactive

Results for COc1ccc(/C=C/C2=NC(=C\N(C)C)/C(=O)O2)cc1 ?
CHX counter: 43.4; AmpC detergent: inactive; AmpC no deterg: inactive; Shiga inhibitor: 107.0; NS1 function inh: inactive

How did O=C(Nc1nc2ccc(F)cc2s1)C1CCCO1 (stereo not drawn) do in these assays?
CHX counter: 26.2; AmpC detergent: inactive; AmpC no deterg: inactive; Shiga inhibitor: 94.0; NS1 function inh: inactive

Results for Cc1n[nH]c(=S)n1/N=C/c1cccc(OCc2ccccc2)c1 ?
CHX counter: inactive; AmpC detergent: inactive; AmpC no deterg: inactive; Shiga inhibitor: 58.5; NS1 function inh: inactive

How did Oc1[nH]c2ccccc2c1N=Nc1nc2ccccc2s1 do in these assays?
CHX counter: 35; AmpC detergent: inactive; AmpC no deterg: inactive; Shiga inhibitor: 49; NS1 function inh: inactive

What do the screens show for `O=C(Nc1cccc(F)c1)Nc1cccc(Cl)c1`?
CHX counter: 27.6; AmpC detergent: inconclusive; AmpC no deterg: inactive; NS1 function inh: inactive

What do the screens show for `Fc1cccc(CN2CCc3nc(Nc4ccc5c(c4)OCCO5)ncc3C2)c1F`?
AmpC detergent: inactive

How did CCc1ccc(OCC(=O)NC(C)(C)C)cc1 do in these assays?
CHX counter: 23; AmpC detergent: inactive; AmpC no deterg: inactive; Shiga inhibitor: 44; NS1 function inh: inactive

Results for COc1ccc(-c2ccc(S(=O)(=O)NCC3CCCO3)cc2)cc1 (stereo not drawn) ?
CHX counter: inactive; AmpC detergent: inactive; AmpC no deterg: inactive; Shiga inhibitor: inactive; NS1 function inh: inactive

How did O=C(Nc1ccc(F)cc1F)Nc1sccc1-c1nc2ccccc2s1 do in these assays?
CHX counter: inactive; AmpC detergent: inactive; AmpC no deterg: 7.9µM; Shiga inhibitor: inactive; NS1 function inh: inactive

Results for COc1ccccc1CCNC(=O)C1(C)CC1(Cl)Cl (stereo not drawn) ?
CHX counter: 14.5; AmpC detergent: inactive; AmpC no deterg: inactive; Shiga inhibitor: inactive; NS1 function inh: inactive

What do the screens show for `N#CCCn1cc(C(=O)N2CCCCC2)c(-c2cccc([N+](=O)[O-])c2)n1`?
CHX counter: inactive; AmpC detergent: inactive; AmpC no deterg: inactive; Shiga inhibitor: inactive; NS1 function inh: inactive

How did O=S1(=O)C=C(SCCN2CCCCC2)c2ccccc21 do in these assays?
CHX counter: 26; AmpC detergent: inactive; AmpC no deterg: inactive; Shiga inhibitor: 37; NS1 function inh: inactive

How did CCNC(=O)/C(=C/c1ccco1)NC(=O)/C=C/c1ccccc1 do in these assays?
CHX counter: inactive; AmpC detergent: inactive; AmpC no deterg: inactive; Shiga inhibitor: inactive; NS1 function inh: inactive

Results for CCCCOc1ccc(C(=O)NCCc2csc(-c3cccc(F)c3)n2)cc1 ?
AmpC detergent: inactive

How did Brc1ccc(NC2=Nc3ccccc3CC2)cc1 do in these assays?
CHX counter: 56; AmpC detergent: inactive; AmpC no deterg: inactive; Shiga inhibitor: active; NS1 function inh: inactive

What do the screens show for `CC(=O)Nc1ccc2c(c1)CCCC2=O`?
CHX counter: 16; AmpC detergent: inactive; AmpC no deterg: inactive; Shiga inhibitor: inactive; NS1 function inh: inactive

What do the screens show for `Cc1csc2ncnc(NCCc3ccccn3)c12`?
CHX counter: inactive; AmpC detergent: inactive; AmpC no deterg: inactive; Shiga inhibitor: inactive

What do the screens show for `CC(C)c1ccc(O)c(N)c1`?
CHX counter: 30; AmpC detergent: inactive; AmpC no deterg: inactive; Shiga inhibitor: 67; NS1 function inh: inactive

Results for O=C(Nc1cccc(C(=O)N2CCN(c3ccccc3)CC2)c1)c1ccco1 ?
CHX counter: inactive; AmpC detergent: inactive; AmpC no deterg: inactive; Shiga inhibitor: inactive; NS1 function inh: inactive

Results for O=S(=O)(c1ccc(Cl)c(NC(=S)N/N=C/c2ccc(O)cc2)c1)N1CCOCC1 ?
CHX counter: 18; AmpC detergent: inactive; AmpC no deterg: inactive; Shiga inhibitor: inactive; NS1 function inh: inactive

How did CCOc1ccccc1NC(=O)Cc1noc2ccc(C)cc12 do in these assays?
AmpC detergent: inactive

Results for CCCc1cc(=O)[nH]c(SCC(=O)Nc2ccc(OCc3ccccc3)cc2)n1 ?
AmpC detergent: inactive; AmpC no deterg: inactive

Results for Cc1ccc(C)c(NS(=O)(=O)c2ccc3c(c2)Cc2cc(S(=O)(=O)Nc4cc(C)ccc4C)ccc2-3)c1 ?
CHX counter: inactive; AmpC detergent: inactive; AmpC no deterg: 7.94µM; Shiga inhibitor: inactive; NS1 function inh: inactive

What do the screens show for `Cc1ccnn1-c1ccc(C(=O)OCC(=O)Nc2ccc(F)cc2)cc1`?
AmpC detergent: inactive; AmpC no deterg: inactive

How did CC(S)C(=O)NCC(=O)O (stereo not drawn) do in these assays?
CHX counter: inactive; Shiga inhibitor: inactive

Results for Cc1ccc(N=c2c([N+](=O)[O-])nn(-c3ccc(Cl)cc3)n2O)cc1C ?
CHX counter: inactive; AmpC detergent: inactive; AmpC no deterg: inactive; Shiga inhibitor: inactive; NS1 function inh: inactive

What do the screens show for `Cc1ccccc1C(=O)NC1CCN(CC(=O)NCc2ccccc2)CC1`?
CHX counter: inactive; AmpC detergent: inconclusive; AmpC no deterg: inactive; Shiga inhibitor: inactive; NS1 function inh: inactive

Screening results from PubChem.
